mHTT CaM bind – disrupts binding of mutant huntingtin to calmodulin | P42858 | AlphaScreen His-mHTT/GST-CaM binding, luminescence | inhibition, % at 15 µM | hit rate 3.6% among 190,000 | AID 1671202
Target sequence (P42858 whole entry, looked up, change not shown): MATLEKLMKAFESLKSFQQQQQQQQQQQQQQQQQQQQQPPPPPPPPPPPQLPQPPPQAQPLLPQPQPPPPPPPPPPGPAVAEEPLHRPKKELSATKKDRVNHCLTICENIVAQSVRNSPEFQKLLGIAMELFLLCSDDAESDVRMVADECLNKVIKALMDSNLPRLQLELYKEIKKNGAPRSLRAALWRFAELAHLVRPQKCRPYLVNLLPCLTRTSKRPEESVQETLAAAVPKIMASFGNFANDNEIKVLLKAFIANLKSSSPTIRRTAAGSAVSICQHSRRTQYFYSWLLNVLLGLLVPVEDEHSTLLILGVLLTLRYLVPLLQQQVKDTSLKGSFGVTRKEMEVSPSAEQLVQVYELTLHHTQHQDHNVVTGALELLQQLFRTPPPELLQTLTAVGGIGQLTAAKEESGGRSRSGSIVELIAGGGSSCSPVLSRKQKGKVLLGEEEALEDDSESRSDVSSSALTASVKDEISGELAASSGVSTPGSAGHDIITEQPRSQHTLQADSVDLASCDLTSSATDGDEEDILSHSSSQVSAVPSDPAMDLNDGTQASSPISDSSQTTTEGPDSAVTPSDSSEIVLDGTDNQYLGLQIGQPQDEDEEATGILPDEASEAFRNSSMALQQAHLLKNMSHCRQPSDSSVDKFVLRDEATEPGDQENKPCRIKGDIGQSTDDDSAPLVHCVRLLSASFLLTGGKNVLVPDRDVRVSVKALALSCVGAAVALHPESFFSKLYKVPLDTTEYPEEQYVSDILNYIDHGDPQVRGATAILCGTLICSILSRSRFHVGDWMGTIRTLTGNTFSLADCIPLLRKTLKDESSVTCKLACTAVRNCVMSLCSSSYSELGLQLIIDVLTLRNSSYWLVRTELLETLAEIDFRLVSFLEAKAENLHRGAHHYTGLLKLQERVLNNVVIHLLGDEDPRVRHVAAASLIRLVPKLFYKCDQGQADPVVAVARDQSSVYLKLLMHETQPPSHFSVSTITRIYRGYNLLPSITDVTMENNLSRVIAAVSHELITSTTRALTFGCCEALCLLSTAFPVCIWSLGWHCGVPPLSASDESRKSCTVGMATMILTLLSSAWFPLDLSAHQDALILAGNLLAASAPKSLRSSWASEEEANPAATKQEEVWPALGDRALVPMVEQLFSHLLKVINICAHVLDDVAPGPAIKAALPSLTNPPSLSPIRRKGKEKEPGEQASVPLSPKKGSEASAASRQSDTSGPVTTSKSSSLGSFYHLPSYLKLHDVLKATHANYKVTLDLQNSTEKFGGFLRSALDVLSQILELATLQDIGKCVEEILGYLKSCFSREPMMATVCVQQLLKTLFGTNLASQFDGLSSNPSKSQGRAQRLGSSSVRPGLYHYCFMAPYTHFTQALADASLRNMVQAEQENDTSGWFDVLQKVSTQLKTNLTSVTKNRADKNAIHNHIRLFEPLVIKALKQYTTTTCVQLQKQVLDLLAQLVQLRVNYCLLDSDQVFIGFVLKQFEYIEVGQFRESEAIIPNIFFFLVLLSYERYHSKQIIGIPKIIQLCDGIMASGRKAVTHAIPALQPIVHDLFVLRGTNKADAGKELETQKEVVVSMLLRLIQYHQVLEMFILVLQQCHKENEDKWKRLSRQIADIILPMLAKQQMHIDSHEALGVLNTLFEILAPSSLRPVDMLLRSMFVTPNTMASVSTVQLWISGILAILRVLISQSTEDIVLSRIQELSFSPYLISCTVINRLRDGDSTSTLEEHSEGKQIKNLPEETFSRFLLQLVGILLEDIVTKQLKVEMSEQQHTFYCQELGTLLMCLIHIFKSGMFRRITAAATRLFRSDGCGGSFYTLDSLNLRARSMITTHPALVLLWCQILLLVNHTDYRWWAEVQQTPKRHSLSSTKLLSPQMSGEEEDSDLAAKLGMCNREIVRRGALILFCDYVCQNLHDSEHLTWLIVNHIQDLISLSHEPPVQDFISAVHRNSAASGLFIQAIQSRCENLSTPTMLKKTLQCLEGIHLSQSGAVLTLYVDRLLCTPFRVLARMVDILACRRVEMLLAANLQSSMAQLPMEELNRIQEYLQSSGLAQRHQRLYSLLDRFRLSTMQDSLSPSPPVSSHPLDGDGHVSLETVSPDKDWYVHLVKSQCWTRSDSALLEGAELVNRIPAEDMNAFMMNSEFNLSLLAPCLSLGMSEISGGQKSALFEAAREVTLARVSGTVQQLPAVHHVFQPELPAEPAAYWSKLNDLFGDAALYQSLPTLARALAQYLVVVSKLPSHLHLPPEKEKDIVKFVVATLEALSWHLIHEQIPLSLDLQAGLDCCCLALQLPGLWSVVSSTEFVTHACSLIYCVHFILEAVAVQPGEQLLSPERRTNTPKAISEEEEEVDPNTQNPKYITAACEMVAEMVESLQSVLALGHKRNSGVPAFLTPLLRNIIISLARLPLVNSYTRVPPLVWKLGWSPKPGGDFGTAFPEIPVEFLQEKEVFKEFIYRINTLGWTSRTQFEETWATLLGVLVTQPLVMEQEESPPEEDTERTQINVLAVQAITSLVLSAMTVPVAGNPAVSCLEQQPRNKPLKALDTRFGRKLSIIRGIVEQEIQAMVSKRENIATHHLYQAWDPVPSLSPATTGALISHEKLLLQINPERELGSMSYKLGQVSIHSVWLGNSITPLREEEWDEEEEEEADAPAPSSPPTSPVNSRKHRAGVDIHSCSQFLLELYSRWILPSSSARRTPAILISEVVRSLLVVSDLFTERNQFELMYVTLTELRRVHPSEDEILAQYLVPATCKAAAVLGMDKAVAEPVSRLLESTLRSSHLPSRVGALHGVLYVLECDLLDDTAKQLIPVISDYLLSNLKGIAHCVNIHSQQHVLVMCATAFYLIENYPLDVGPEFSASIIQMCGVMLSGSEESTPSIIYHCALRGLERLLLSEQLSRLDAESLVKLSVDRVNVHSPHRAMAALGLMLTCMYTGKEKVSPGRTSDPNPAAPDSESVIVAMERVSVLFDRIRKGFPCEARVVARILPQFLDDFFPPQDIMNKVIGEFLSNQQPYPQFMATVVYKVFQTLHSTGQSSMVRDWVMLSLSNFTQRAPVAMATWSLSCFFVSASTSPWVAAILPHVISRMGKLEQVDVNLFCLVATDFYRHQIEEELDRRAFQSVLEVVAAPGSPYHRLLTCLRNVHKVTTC
Pf apPOL inh – Pf-apPOL DNA polymerase inhibition | Recombinant Pf-apPOL, molecular beacon fluorescence, 1.5 h | inhibition, % at 10 µM | hit rate 0.25% among 210,000 | AID 1794808
Each line names hits and unclear results; the compound was inactive in the other large screens; ! = not active in a repeat. Most compounds without a hit are left out; they make up all but 3.5% or so of the library. Cut-off read from the data, not from the text of the source: active = inhibition above about 50%; inactive = the rest.

Cc1ccc(CCC(=O)Nc2ccc(C(F)(F)F)cc2)o1	none
COc1ccc(C=CC(=O)c2cc(C)ccc2O)c(OC)c1	mHTT CaM bind 67
Cc1ccc(CNC(=O)CN2N=C(c3ccc(Cl)cc3)CCC2=O)cc1	none
CC(=O)N1N=C(c2ccccc2)CC1c1cc2cc3c(cc2nc1Cl)OCCO3 (stereo unspecified)	none
CC1=CC(=NS(=O)(=O)c2cccc([N+](=O)[O-])c2)C=CC1=O	mHTT CaM bind 84
O=C1CN(C(=O)c2ccc(Cl)cc2)C(c2ccc(F)cc2)c2cc(Br)ccc2N1 (stereo unspecified)	mHTT CaM bind 56
COc1cc(C(=O)N2C(=S)C(c3ccccc3)=NC23CCCCC3)cc(OC)c1OC	none
CCCn1c(N2CCC(C(=O)N3CCCCC3)CC2)nc2ccccc21	none
CC(=O)Oc1ccc2c(c1)OC(=Cc1ccc(C)o1)C2=O	none
COc1ccc(NC(=O)c2cc3cccc(OC)c3oc2=O)c(OC)c1	Pf apPOL inh 100.2
O=C(Nc1ccc(N2CCOCC2)cc1)C1CCN(c2cncnc2N2CCCC2)CC1	none
CSc1ccc(N2CC(c3nnc(NC(=O)c4ccco4)o3)CC2=O)cc1 (stereo unspecified)	mHTT CaM bind 65.0
Brc1ccc2c(c1)C1C=CCC1C(c1ccncc1)N2 (stereo unspecified)	mHTT CaM bind 95.0
O=CC1=C(c2ccccc2)Oc2ccccc2O1	mHTT CaM bind 51
CN1CCCc2cc(C(CNC(=O)C34CC5CC(CC(C5)C3)C4)N3CCCC3)ccc21 (stereo unspecified)	none
O=C(Cc1cccs1)Nc1ccc(-c2nnc3n2CCCCC3)cc1	none
Cc1ccc(-c2cc(C(=O)NC3CC3)ccn2)s1	none
CC(CC(F)(F)F)C(=O)NC1CCc2[nH]c3ccc(Br)cc3c2C1 (stereo unspecified)	none
c1ccc(-c2noc(-c3cc(N4CCOCC4)nc4ccccc34)n2)cc1	none
CC1(C)CC(=O)C2=C(C1)Nc1ccc3ncccc3c1C2c1ccccn1 (stereo unspecified)	none
COC(=O)Nc1ccc(S(=O)(=O)NC(C)=O)cc1	none
CN(C)c1ccc(NC(=O)c2oc(=O)c3ccccc3c2-c2ccccc2)cc1	none
COc1ccc(CNC(=O)c2ccnc(N3CCNC(c4ccccc4)C3)c2)c(OC)c1 (stereo unspecified)	none
COc1ccc(-c2nc3ccc(N=Cc4cc5c(cc4[N+](=O)[O-])OCO5)cc3o2)cc1	none
CC12CC3CC(C1)CC(C(=O)O)(C3)C2	none
CCOC(=O)C(C)NC(=O)N1CCCC1c1cc(C(C)C)no1 (stereo unspecified)	none
N#Cc1c2c(c(Sc3nnc(-c4ccccc4)n3-c3ccccc3)n3c1nc1ccccc13)CCC2	none (no result: mHTT CaM bind)
CN1CCN(Cc2ccc(-c3cccc([N+](=O)[O-])c3)o2)CC1	none
CN(C)CCNC(=O)C1CCN(Cc2cc3ccccc3n2Cc2ccccc2)CC1	mHTT CaM bind 100.2
COc1cc(S(=O)(=O)n2cnc3cc(C)c(C)cc32)c(C)cc1C	none
c1ccc(CN2CCCN(Cc3ccccc3)C2c2ccco2)cc1	none
C[C@@H]1CC=C[C@H]2[C@H]1C(=O)N(Cc1ccccc1)[C@H]2c1ccc(-c2ccoc2)cc1F	mHTT CaM bind 60
CCOc1cc(C(Nc2ccccn2)c2ccc3cccnc3c2O)ccc1OC (stereo unspecified)	mHTT CaM bind 100
COc1cccc(CNc2ccc(C)c(C)c2)c1	mHTT CaM bind 52.7
Cc1cc(C)c(Cc2c(C)c(/C=N/O)c(C)c(Cc3c(C)cc(C)c(/C=N/O)c3C)c2C)c(C)c1/C=N/O	none (no result: Pf apPOL inh)
COc1ccc(C(CC(=O)N2CCCC2)c2c(OC)cc(OC)c3ccc(=O)oc23)cc1 (stereo unspecified)	none
CC(C)CC1C(=O)N(Cc2cn(Cc3ccco3)nn2)CCS(=O)(=O)N1Cc1ccc(-c2ccc(F)nc2)cc1 (stereo unspecified)	mHTT CaM bind 60.3
O=C(c1cccnc1)N1CCC(c2cc(=O)n3nccc3n2Cc2ccccc2)CC1	none
Cc1ccc(C(=O)N2CCc3sc(C(=O)NCc4ccccc4)cc3C2)cc1	none
Cc1cc(C)n(-c2cc(N3CCCC(C(=O)Nn4cnnc4)C3)ncn2)n1 (stereo unspecified)	none
CCCC1c2cccn2CCN1C(=O)Nc1ccc(C)c(F)c1 (stereo unspecified)	mHTT CaM bind 51
Cc1cc(NC(=O)c2ccc(C(=O)Nc3cc(C)on3)nc2)no1	none
CCN1CCC2(CC1)N=C(c1ccccc1O)CC(c1ccc(Cl)cc1)N2 (stereo unspecified)	mHTT CaM bind 60
CC1=NN(C(=O)c2cc(Br)ccc2O)C(O)(c2ccccc2)C1 (stereo unspecified)	mHTT CaM bind 98.0
Nc1ccc(S(N)(=O)=O)cc1	none (no result: Pf apPOL inh)
CC(=O)C1=C(C)NC(SCC(=O)c2cccc([N+](=O)[O-])c2)=C(C#N)C1c1cccc(C)c1 (stereo unspecified)	mHTT CaM bind 62
Nc1nc(NC(=O)C(Cl)(Cl)Cl)nn1-c1ccccc1	mHTT CaM bind 85
CCSc1nnc(NC(=O)CCn2cnc3c(cnn3-c3ccc(F)cc3)c2=O)s1	none
COc1ccc(-c2[nH]ncc2CN2CCCC2c2cc(C(C)C)no2)cc1 (stereo unspecified)	none
CSc1ccccc1NC(=O)c1ccc(N2CC3CC(C2)c2cccc(=O)n2C3)c([N+](=O)[O-])c1 (stereo unspecified)	none
CCn1cc(CN(C)C(=O)c2cn3ccccc3n2)c(C)n1	none
O=C(O)c1ccc(/C=C/c2ccc3cccc(O)c3n2)cc1	none
Cc1cccc(C2=NN(c3ccc(Br)cc3)[C@@H](C(=O)N3CCOC3=O)[C@@H]2c2ccc([N+](=O)[O-])cc2)c1	mHTT CaM bind 50.4
CC(=O)NC(c1ccc(C)cc1)c1cc([N+](=O)[O-])c2cccnc2c1O (stereo unspecified)	mHTT CaM bind 100.0
O=C(c1cccc(OCC2CCCN(C(=O)c3cccs3)C2)c1)N1CCCC1 (stereo unspecified)	none
Cc1cccc(C)c1NC(=O)C1CC(=O)N(C2CCCCC2)C1 (stereo unspecified)	none
O=C(c1ccc(F)cc1)N1CCCC2(CC(c3ccncc3)=CO2)C1 (stereo unspecified)	none
CSc1nnc(-c2nn(C)c3c2CN(C(=O)c2c(F)cccc2Cl)CC3)n1C	none
COc1ccc(OC)c(C2CC(c3ccc(Br)cc3)Nc3ncnn32)c1 (stereo unspecified)	mHTT CaM bind 61
Cn1ccc2c(N3CCCCC3)cc3c(c21)C1CCC3C1 (stereo unspecified)	mHTT CaM bind 77.6
COc1cc(C=C2Oc3cc(OC(=O)N4CCOCC4)cc(C)c3C2=O)cc(OC)c1OC	none
COc1ccc(OC)c(NC(=O)c2cccnc2)c1	none
COc1ccc(C(=O)NC(Nc2ccc([N+](=O)[O-])cc2)C(Cl)(Cl)Cl)cc1 (stereo unspecified)	none
CCCCCCc1cc2c(=O)c(-c3ccccc3)coc2cc1OC	none
CCOc1ccccc1C(=O)N1CCC(COc2ccccc2C(=O)N2CCCC2)CC1	none
CCCCN(C)Cc1c(O)ccc2c1OC(=Cc1cc(OC)ccc1OC)C2=O	none
Cc1cccc(NC(NC(=O)N(C)C)C(Cl)(Cl)Cl)c1 (stereo unspecified)	none
Cc1ccccc1Cn1c(CN2CCC(C(=O)NCc3ccco3)CC2)cc2ccccc21	mHTT CaM bind 86
CCOC(=O)NC(=O)C(C#N)=NNc1cccc(C(F)(F)F)c1	none (no result: mHTT CaM bind)
COc1ccc(Cl)cc1NC(=O)CSc1nc(=O)n2cccc(C)c2n1	none
O=C(CSc1ccccc1C(=O)O)NC1CCCCC1	none
CC(=O)Nc1ccc2nc(-c3ccc(-c4nc5ccc(NC(C)=O)cc5[nH]4)cc3)[nH]c2c1	none (no result: mHTT CaM bind)
O=C(Nc1ccc(Cl)c(Cl)c1)N1CCCN(Cc2ccccc2)C1	mHTT CaM bind 95
CCOC(=O)C1=C(C)NC2=C(C(=O)c3ccccc32)C1c1ccc([N+](=O)[O-])cc1 (stereo unspecified)	none (no result: mHTT CaM bind)
Cc1csc(SCC2CCN(C(=O)C34CC5CC(CC(C5)C3)C4)CC2)n1	none

Bioassay records deposited in PubChem by University of Kansas High Throughput Screening Laboratory.
